Source: the supplement of paper PMC10849652
About 7,900 targets were measured; listed, in parts, are those with a hit and a random draw of the rest. About 0.6% of all pairs of compound and target were hits.

Compound: COc1cc(C(=O)O)ccc1NC(=O)[C@@H]1N[C@@H](CC(C)(C)C)[C@](C#N)(c2ccc(Cl)cc2F)[C@H]1c1cccc(Cl)c1F [idasanutlin]
Experiment: log2 fold change, soluble protein after heating vs DMSO (PISA); higher = thermal stabilisation; K562 cells, 10 uM, 30 min; active = over 0.2 and 3.5 SD of the protein, either way, in both replicates (recomputed)
How it was run: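 Soluble protein was defined as the supernatant after 21,000xg for 90 min. It came from K562 cells at 2×10^6 cells/mL given 10 μM compound for 30 min, heated in aliquots for 3 min across 48°C-58°C, pooled, and extracted in PBS with 0.5% NP-40 at 4°C, and was quantified by TMTpro 16plex LC-MS/MS with equalised channel sums. Thermal stability against control samples, from duplicates, is reported as log2 fold change.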

Sequence of UniProt Q9BSF4 (Q9BSF4 whole entry, looked up): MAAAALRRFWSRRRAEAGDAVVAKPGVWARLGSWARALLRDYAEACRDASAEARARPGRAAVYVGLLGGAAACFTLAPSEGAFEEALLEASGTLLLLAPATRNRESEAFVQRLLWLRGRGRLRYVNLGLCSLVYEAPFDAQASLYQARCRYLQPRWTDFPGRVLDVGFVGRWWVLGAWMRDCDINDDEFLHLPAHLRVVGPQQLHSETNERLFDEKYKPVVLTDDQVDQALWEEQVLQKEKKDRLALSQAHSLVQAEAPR
Sequence of UniProt O43615 (O43615 whole entry, looked up): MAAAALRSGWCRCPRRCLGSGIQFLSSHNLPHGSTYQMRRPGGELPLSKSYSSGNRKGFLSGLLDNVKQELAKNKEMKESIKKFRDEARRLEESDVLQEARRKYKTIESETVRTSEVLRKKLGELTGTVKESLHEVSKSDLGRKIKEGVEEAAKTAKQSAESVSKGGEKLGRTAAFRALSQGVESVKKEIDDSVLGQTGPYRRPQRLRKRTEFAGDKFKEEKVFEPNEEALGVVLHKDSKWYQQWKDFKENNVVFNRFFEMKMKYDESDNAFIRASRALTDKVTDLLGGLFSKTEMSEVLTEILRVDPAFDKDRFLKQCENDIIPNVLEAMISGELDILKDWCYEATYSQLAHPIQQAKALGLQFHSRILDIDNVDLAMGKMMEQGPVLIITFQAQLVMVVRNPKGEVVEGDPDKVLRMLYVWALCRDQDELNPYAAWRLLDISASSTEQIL
Sequence of UniProt P51692 (P51692 whole entry, looked up): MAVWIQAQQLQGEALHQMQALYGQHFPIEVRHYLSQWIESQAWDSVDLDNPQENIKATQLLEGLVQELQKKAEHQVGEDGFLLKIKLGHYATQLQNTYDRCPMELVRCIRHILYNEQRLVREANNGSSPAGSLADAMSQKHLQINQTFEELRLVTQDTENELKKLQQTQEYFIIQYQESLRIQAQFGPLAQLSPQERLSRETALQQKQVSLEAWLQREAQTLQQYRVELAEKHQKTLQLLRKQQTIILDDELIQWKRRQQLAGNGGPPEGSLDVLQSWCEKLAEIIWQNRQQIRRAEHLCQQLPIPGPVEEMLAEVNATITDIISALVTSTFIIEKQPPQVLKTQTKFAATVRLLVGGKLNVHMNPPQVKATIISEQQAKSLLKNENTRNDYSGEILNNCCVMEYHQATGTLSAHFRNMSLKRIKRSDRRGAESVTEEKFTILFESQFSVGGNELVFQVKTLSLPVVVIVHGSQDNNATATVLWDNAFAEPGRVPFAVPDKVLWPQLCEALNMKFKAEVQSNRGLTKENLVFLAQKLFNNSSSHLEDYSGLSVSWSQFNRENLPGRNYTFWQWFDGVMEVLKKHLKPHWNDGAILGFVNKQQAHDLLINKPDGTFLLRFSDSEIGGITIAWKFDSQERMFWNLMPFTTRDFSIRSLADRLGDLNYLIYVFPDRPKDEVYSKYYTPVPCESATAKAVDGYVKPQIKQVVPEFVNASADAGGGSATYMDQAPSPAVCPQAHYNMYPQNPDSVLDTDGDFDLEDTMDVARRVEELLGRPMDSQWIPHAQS
Sequence of UniProt Q658P3 (Q658P3 whole entry, looked up): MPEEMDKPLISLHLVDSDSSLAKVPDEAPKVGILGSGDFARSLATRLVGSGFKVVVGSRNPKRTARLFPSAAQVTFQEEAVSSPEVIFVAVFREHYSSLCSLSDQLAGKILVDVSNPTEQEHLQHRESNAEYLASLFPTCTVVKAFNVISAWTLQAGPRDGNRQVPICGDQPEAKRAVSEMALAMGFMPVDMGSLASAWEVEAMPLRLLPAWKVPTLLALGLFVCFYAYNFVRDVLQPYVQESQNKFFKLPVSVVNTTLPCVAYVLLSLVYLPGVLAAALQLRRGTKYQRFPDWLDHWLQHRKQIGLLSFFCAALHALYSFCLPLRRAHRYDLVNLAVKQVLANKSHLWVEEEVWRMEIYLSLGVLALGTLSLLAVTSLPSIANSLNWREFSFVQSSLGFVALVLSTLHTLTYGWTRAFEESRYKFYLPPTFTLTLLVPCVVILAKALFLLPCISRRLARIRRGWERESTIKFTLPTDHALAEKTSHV
Sequence of UniProt Q07157 (Q07157 whole entry, looked up): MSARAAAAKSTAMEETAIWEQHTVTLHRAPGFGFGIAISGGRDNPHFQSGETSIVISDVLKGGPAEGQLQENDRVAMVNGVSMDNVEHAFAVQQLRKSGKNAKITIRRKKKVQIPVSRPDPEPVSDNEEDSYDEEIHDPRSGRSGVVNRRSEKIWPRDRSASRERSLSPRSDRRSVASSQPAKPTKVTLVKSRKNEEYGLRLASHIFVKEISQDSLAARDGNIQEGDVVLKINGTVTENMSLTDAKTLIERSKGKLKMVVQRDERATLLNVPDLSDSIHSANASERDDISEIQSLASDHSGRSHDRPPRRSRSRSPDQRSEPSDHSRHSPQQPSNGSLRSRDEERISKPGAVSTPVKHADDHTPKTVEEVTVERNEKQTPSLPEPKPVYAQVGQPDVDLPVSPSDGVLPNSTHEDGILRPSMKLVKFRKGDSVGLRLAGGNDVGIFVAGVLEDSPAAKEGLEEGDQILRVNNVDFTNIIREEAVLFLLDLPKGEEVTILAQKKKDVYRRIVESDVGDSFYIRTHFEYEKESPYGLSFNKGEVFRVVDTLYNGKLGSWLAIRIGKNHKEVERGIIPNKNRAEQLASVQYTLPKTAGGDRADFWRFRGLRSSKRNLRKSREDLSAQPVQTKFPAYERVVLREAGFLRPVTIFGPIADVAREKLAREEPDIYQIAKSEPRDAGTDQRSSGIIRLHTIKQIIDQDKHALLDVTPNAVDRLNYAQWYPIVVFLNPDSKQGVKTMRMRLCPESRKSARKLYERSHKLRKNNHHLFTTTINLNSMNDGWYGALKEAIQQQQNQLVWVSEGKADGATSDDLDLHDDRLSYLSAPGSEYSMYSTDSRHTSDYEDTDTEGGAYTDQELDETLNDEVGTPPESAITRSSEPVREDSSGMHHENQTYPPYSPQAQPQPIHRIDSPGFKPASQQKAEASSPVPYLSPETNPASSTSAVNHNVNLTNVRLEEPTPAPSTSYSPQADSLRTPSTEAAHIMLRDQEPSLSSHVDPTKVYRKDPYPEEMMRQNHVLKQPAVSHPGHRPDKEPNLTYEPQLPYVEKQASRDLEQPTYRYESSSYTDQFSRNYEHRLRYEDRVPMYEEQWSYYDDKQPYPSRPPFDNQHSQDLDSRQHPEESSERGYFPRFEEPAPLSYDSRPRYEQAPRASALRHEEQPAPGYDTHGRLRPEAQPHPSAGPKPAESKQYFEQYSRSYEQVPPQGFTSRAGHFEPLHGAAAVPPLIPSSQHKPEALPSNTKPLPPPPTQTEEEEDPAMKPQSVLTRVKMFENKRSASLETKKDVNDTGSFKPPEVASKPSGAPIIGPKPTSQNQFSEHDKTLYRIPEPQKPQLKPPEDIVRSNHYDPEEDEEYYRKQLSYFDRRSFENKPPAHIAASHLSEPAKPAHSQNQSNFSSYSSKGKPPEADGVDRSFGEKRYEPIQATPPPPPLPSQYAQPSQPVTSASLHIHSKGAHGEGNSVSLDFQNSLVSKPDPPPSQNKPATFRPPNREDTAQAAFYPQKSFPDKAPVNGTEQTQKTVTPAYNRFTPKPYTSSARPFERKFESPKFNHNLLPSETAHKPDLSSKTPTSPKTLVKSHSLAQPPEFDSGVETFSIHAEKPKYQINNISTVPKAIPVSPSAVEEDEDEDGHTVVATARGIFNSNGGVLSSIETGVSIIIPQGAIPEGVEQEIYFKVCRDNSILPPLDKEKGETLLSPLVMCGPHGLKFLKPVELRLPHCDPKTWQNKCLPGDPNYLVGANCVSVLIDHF
Sequence of UniProt O60271 (O60271 whole entry, looked up): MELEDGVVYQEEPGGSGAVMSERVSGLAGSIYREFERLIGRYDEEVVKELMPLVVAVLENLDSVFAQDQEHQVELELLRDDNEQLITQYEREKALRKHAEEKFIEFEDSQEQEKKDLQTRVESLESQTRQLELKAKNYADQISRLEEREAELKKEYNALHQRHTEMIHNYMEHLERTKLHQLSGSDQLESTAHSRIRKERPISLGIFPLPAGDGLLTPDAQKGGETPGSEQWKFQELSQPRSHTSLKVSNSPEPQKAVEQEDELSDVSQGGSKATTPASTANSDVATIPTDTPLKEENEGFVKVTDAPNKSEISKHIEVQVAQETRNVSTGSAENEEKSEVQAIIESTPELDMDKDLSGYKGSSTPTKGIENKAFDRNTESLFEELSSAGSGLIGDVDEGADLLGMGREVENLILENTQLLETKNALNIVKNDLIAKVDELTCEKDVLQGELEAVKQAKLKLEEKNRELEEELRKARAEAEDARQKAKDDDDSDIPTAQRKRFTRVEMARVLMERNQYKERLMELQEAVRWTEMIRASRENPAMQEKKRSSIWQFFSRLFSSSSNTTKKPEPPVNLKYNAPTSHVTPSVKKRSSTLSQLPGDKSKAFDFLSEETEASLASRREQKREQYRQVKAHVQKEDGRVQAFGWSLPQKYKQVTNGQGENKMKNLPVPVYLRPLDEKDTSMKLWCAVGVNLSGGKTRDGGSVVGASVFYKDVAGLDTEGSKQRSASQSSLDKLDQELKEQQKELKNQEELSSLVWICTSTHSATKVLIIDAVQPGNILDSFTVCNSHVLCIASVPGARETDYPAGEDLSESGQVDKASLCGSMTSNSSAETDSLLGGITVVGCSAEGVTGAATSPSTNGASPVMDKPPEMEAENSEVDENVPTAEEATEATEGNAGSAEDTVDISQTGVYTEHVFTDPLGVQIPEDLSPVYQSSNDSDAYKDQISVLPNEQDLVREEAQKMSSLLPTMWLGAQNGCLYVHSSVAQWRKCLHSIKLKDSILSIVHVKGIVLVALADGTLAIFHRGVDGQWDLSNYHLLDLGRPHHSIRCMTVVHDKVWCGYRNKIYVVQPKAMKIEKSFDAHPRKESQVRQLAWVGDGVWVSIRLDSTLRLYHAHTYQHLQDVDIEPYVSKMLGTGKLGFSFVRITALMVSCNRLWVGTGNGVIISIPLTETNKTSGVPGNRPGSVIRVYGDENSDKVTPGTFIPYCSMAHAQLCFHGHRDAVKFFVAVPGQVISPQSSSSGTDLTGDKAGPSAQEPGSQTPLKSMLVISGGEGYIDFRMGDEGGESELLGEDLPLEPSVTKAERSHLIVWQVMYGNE

**Q.** Which log2 fold change does the source give for TERF2IP (UniProt Q9NYB0) here?
**A.** Its log2 fold change is 0.025 (inactive).

**Q.** With TGFBR1 isoform 2 (UniProt P36897) as the target, how does the log2 fold change read?
**A.** Its log2 fold change is -0.007 (inactive).

**Q.** For SLC25A39 (UniProt Q9BZJ4), which log2 fold change is on record?
**A.** The log2 fold change was -0.115 (inactive).

**Q.** SLC27A2 (UniProt O14975) was tested. Which log2 fold change did it give?
**A.** The log2 fold change was 0.257 (inactive).

**Q.** For STAT5B (UniProt P51692), which log2 fold change is on record?
**A.** Its log2 fold change is 0.086 (inactive).

**Q.** With TBC1D15 isoform 3 (UniProt Q8TC07) as the target, how does the log2 fold change read?
**A.** The log2 fold change was -0.058 (inactive).

**Q.** Which log2 fold change does the source give for TELO2 (UniProt Q9Y4R8) here?
**A.** The log2 fold change was -0.103 (inactive).

**Q.** Which log2 fold change does the source give for SQSTM1 (UniProt Q13501) here?
**A.** The log2 fold change was 0.072 (inactive).

**Q.** TBC1D5 isoform 2 (UniProt Q92609) was tested. Which log2 fold change did it give?
**A.** The log2 fold change was -0.052 (inactive).

**Q.** SRI (UniProt P30626) was tested. Which log2 fold change did it give?
**A.** The log2 fold change was -0.031 (inactive).

**Q.** How did the log2 fold change turn out when STAT3 (UniProt P40763) was run?
**A.** The log2 fold change was -0.003 (inactive).

**Q.** Which log2 fold change does the source give for SRPRA (UniProt P08240) here?
**A.** Its log2 fold change is -0.107 (inactive).

**Q.** Which log2 fold change does the source give for TAOK1 (UniProt Q7L7X3) here?
**A.** Its log2 fold change is 0.031 (inactive).

**Q.** Which log2 fold change does the source give for STK26 (UniProt Q9P289) here?
**A.** The log2 fold change was 0.045 (inactive).

**Q.** For STK4 (UniProt Q13043), which log2 fold change is on record?
**A.** Its log2 fold change is 0.01 (inactive).

**Q.** STXBP2 isoform 3 (UniProt Q15833) was tested. Which log2 fold change did it give?
**A.** The log2 fold change was 0.043 (inactive).

**Q.** How did the log2 fold change turn out when SRPRB (UniProt Q9Y5M8) was run?
**A.** Its log2 fold change is -0.11 (inactive).

**Q.** For TIMM29 (UniProt Q9BSF4), which log2 fold change is on record?
**A.** Its log2 fold change is -0.096 (inactive).

**Q.** How did the log2 fold change turn out when SPG11 (UniProt Q96JI7) was run?
**A.** The log2 fold change was -0.118 (inactive).

**Q.** Which log2 fold change does the source give for SLC25A36 (UniProt Q96CQ1) here?
**A.** The log2 fold change was -0.064 (inactive).

**Q.** Which log2 fold change does the source give for SLC25A42 (UniProt Q86VD7) here?
**A.** Its log2 fold change is 0.047 (inactive).

**Q.** Which log2 fold change does the source give for TAMM41 isoform 3 (UniProt Q96BW9) here?
**A.** The log2 fold change was -0.122 (inactive).

**Q.** SRSF4 (UniProt Q08170) was tested. Which log2 fold change did it give?
**A.** Its log2 fold change is 0.207 (inactive).

**Q.** For SNRNP27 (UniProt Q8WVK2), which log2 fold change is on record?
**A.** The log2 fold change was 0.121 (inactive).

**Q.** For TJP2 isoform 7 (UniProt Q9UDY2), which log2 fold change is on record?
**A.** Its log2 fold change is -0.017 (inactive).

**Q.** How did the log2 fold change turn out when STEAP3 isoform 2 (UniProt Q658P3) was run?
**A.** Its log2 fold change is -0.11 (inactive).

**Q.** SP100 isoform 4 (UniProt P23497) was tested. Which log2 fold change did it give?
**A.** Its log2 fold change is -0.022 (inactive).

**Q.** SPG21 (UniProt Q9NZD8) was tested. Which log2 fold change did it give?
**A.** Its log2 fold change is 0.03 (inactive).

**Q.** Which log2 fold change does the source give for TIMM44 (UniProt O43615) here?
**A.** The log2 fold change was -0.042 (inactive).

**Q.** Which log2 fold change does the source give for TBC1D23 (UniProt Q9NUY8) here?
**A.** Its log2 fold change is 0.068 (inactive).

**Q.** With SPAG9 (UniProt O60271) as the target, how does the log2 fold change read?
**A.** The log2 fold change was 0 (inactive).

**Q.** How did the log2 fold change turn out when SNRPB2 (UniProt P08579) was run?
**A.** Its log2 fold change is 0.021 (inactive).

**Q.** With SNX6 (UniProt Q9UNH7) as the target, how does the log2 fold change read?
**A.** Its log2 fold change is -0.01 (inactive).

**Q.** STK25 (UniProt O00506) was tested. Which log2 fold change did it give?
**A.** The log2 fold change was 0.006 (inactive).

**Q.** Which log2 fold change does the source give for TJP1 (UniProt Q07157) here?
**A.** Its log2 fold change is 0.001 (inactive).

**Q.** With STK11IP (UniProt Q8N1F8) as the target, how does the log2 fold change read?
**A.** Its log2 fold change is 0.044 (inactive).

**Q.** Which log2 fold change does the source give for SUMO1 (UniProt P63165) here?
**A.** Its log2 fold change is -0.099 (inactive).

**Q.** TM9SF2 (UniProt Q99805) was tested. Which log2 fold change did it give?
**A.** The log2 fold change was -0.103 (inactive).
